Bioassay records (PubChem)
An excerpt weighted towards active compounds, which were near 0.74% of everything screened.
pAkt inh = HTS Assay for Inhibitors of Akt Phophorylation: Primary Screen; Neuro2A IGF-stimulated pAkt S473 HTRF, 20 min; hits give low values; activity change, % for hits at 50 µM; hit rate 0.32% among 360,000; in the data active means activity change below about -80%; inconclusive means mostly about -51% to -80%; further: on the % scale 0 is the no-effect control and ±100 the full control effect
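Neuro2A cells in DMEM with 0.5% FBS, overnight at 37 deg C, given compound at single 50 µM final, then IGF (6 nM final) for 20 min at 37 deg C. Lysed; phospho-Akt Ser473 by HTRF after 24 h, 665/615 ratio.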
LDHA block = qHTS assay for inhibitors of human lactate dehydrogenase. purified LDHA, NADH/diaphorase-resazurin fluorescence; hits give low values. activity change, % (values are at about 110 or 230 µM). hit rate 0.15% among 480,000. AID 1347041, 2019; in the data active means activity change below about -30%; inconclusive means mostly about -25% to -30%;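 further: plate controls were DMSO wells for no effect and wells without enzyme for full effect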
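Enzyme activity of human lactate dehydrogenase 5 (2 nM; 0.06 mM NADH, 0.2 mM pyruvate, 5 min, RT) is measured via a resazurin/diaphorase fluorescence readout of residual NADH.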
Glioma ERSR ind = qHTS for Inducers of the Endoplasmic Reticulum Stress Response (ERSR) in Human Glioma: qHTS | U87-MG GRP78 promoter luciferase reporter, 16 h | Potency, µM, for inactives: top-dose activation, most hits filed as activators | hit rate 0.02% among 420,000 | AID 602332, 2012; further: potency means the concentration at half of the fitted maximal effect; series mostly up to about 76 µM; % of control where 0% means no effect; nearly all actives have a fitted effect of over 35% in size
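ERSR induction read as luciferase luminescence (Bright-Glo, 10 min at room temperature) in stably transfected human U87-MG glioma cells exposed to compounds for 16 h, using GRP78 as sensor.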
PINK1 expr mod = A Quantitative High throughput Screen to Identify Chemical Modulators of PINK1 Expression; hit rate 0.2% among 410,000; PINK1 immunofluorescence, high-content cytometry, 24 h; AID 624263, 2012; Potency, µM (series often up to 76.6 µM), inactives show top-dose activation (PINK1 increase), hits mostly activators; active means well fitted activation curve with a large enough effect; inconclusive means small, poorly fitted or top-dose-only effect; cell line not stated here; further: potency means the concentration at half of the fitted maximal effect; % of control where 0% means no effect; nearly all actives have a fitted effect of over 65% in size
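Stable cell line, 250 cells/well, 12 h attachment; compounds pinned at 5 concentrations, 24 h; CCCP control. Fixed with nuclear dye, primary antibodies 12 h at 10 degrees C, secondary plus cell stain; laser-scanning cytometer read.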
Vif-APOBEC3F blk = qHTS for Inhibitors of Vif-A3F Interactions: qHTS; hit rate 0.2% among 390,000; HeLa A3F-eYFP + Vif (tagged APOBEC3F with the HIV-1 protein that degrades it), YFP fluorescence increase; Potency, µM (titrated, usually from 46.1 µM), for inactives: top-dose activity, negative = active; further: potency means the concentration at half of the fitted maximal effect; % of control where 0% means no effect; nearly all actives have a fitted effect of over 65% in size
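HeLa cells stably expressing Vif plus C-terminally eYFP-tagged A3F were seeded, incubated overnight at 37 deg C, dosed with compound, incubated overnight again at 37 deg C. Yellow fluorescence (Ex 488/Em 500-530) reported blocked Vif-mediated A3F-eYFP degradation.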
Vif-A3G inh = qHTS for Inhibitors of Vif-A3G Interactions: qHTS. Potency, µM (series often up to 46.1 µM), inactives show top-dose activity, negative = active, actives largely listed as inhibitors. HeLa A3G-eYFP + Vif (tagged APOBEC3G with the HIV-1 protein that degrades it), YFP fluorescence, overnight. AID 602310, 2012. hit rate 0.076% among 410,000; further: potency means the concentration at half of the fitted maximal effect; on the % scale 0 is the no-effect control and ±100 the full control effect; nearly all actives have a fitted effect of over 60% in size
Target sequence (Q9HC16 whole entry, looked up): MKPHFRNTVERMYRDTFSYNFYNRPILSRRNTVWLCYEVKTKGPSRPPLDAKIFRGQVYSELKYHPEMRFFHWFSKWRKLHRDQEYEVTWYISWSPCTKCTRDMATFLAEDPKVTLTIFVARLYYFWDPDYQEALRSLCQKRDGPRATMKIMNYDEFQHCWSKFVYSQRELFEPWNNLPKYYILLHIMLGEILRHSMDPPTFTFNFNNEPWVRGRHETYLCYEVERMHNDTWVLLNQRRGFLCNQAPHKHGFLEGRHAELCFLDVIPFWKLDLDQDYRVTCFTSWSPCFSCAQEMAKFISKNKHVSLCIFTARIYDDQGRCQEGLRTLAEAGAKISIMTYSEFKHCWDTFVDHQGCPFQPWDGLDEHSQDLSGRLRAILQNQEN
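HeLa cells stably expressing Vif and C-terminally eYFP-tagged A3G, seeded overnight at 37 deg C, then exposed to compound by pintool overnight at 37 deg C. Rise in yellow fluorescence (Ex 488/Em 500-530, Acumen) marks blocked Vif-driven A3G degradation.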
Active calls of the source: *; i = inactive; ? = inconclusive; . = no result given; [ ] = another dose, or the depositor's remark. Unless noted, the call rests on the fitted dose curve; in most records, active means well fitted curve in the direction sought with a large enough effect; inconclusive means small, poorly fitted or top-dose-only effect, or another doubt; inactive means no such curve, though single readings can be large; an effect the other way counts as inactive or inconclusive.

SMILES | pAkt inh | LDHA block | Glioma ERSR ind | PINK1 expr mod | Vif-APOBEC3F blk | Vif-A3G inh
CC(=O)c1c(C)[nH]c(C(=O)/C(C#N)=C\c2ccc(F)cc2)c1C | . | 0 | . | . | . | .
Cc1ccc(NC(=O)c2cc(C(=O)c3cc(Cl)ccc3O)cn(-c3ccc(C)cc3)c2=O)cc1 | i | 0 | 0% | 35µM* | 0% | -4%
Cc1[nH]c2c(ccc3cccnc32)c1C | i | -4 | 5% | 0% | -5% | -2%
O=Cc1ccc(N2CCCCCC2)cc1 | -128%* | -2 | 14% | 0% | 1% | -1%
COC(=O)C(C)Oc1cc(OC(C)C(=O)OC)c2c(C)c(Cl)c(=O)oc2c1 (stereo not drawn) | i | -3 | 40µM* | 2% | -2% | -2%
O=C1c2ccccc2[C@@H]2CC(O)C(O)CCN12 (stereo partly drawn) | i | 0 | -5% | 0% | -4% | -2%
CS(=O)(=O)Nc1ccccc1NC(=O)Cc1ccc2c(c1)CCC2 | . | -10 | . | . | . | .
CN(CC(=O)Nc1ccc(Cl)c(Cl)c1)C1CCCCC1 | i | -5 | -1% | 40µM* | -8% | -1%
CC(C)(C)CC(C)(C)NC(=O)Nc1cccc([N+](=O)[O-])c1 | i | 2 | -5% | 14µM* | 5% | 4%
CCC(C)C(NC(=O)c1ccccc1)C(=O)NOCc1ccccc1 (stereo not drawn) | . | 1 | . | . | . | .
O=C(C/C=N/OCc1ccccc1F)c1cnc(-c2ccc(Cl)cc2)s1 | i | -3 | 1% | 5% | 13% | -4%
O=C(NCCC1=CCCCC1)C(=O)NCC(c1ccco1)N1CCN(c2ccccc2)CC1 (stereo not drawn) | i | 0 | -4% | 13µM* | 3% | -1%
c1ccc(Nc2c3c(nc4ccccc24)CCC3)cc1 | i | 15 | -9% | 0% | 1% | 2%
c1ccc(-c2cn(-c3ccccc3)c3[n+]2CCS3)cc1 | i | -15 | -2% | -1% | -11% | 2%
Cn1c(=O)c2c(nc(N3CCCC3)n2Cc2cccc(Br)c2)n(C)c1=O | . | -11 | . | . | . | .
CCOC(=O)/C(N=Nc1c(C)n(C)n(-c2ccccc2)c1=O)=C(/O)c1ccccc1 | i | -6 | -4% | 0% | 11% | 1%
CC1(C)CC2CC(C)(CN2C(=O)CSc2ncc(C(F)(F)F)cc2Cl)C1 (stereo not drawn) | . | 8 | . | . | . | .
Cn1c(=O)c(Nc2ccc(Cl)cc2)c2c3c(cccc31)C(=O)c1ccccc1-2 | i | -4 | 0% | 18% | 5µM* | ?
O=c1[nH]c(=O)n(Cc2ccco2)c2c1C(C(F)(F)F)(C(F)(F)F)N=C(c1ccccc1)N2 | . | -12 | . | . | . | .
CCONC(=O)C(NC(=O)Cc1ccc2ccccc2c1)C(C)C (stereo not drawn) | . | 0 | . | . | . | .
CCS(=O)(=O)c1ccc(N=Nc2ccc(O)c3ncccc23)c(OC)c1 | i | 15 | -2% | 14µM* | -12% | 2%
CC(C)CNC(=O)c1ccccc1NC(=O)Nc1ccccc1 | -105%* | -2 | -2% | -2% | -11% | -1%
COc1cccc(Nc2ncc3nc(-c4cn(C)c5ccccc45)c(=O)n(C[C@H]4CCCO4)c3n2)c1 | . | . | -4% | 2.5µM* | . | .
O=Nc1c(O)[nH]c2ccc(F)cc12 | i | 4 | 0% | -2% | 17% | -7%
OC(CN1CCOCC1)c1ccccc1 (stereo not drawn) | . | . | -4% | . | . | -1%
SMILES | pAkt inh | LDHA block | Glioma ERSR ind | PINK1 expr mod | Vif-APOBEC3F blk | Vif-A3G inh
Cc1nc(SCC(=O)NCCc2ccccc2)c2oc3ccccc3c2n1 | i | -4 | -3% | 0% | -3% | 0%
Cc1ccccc1-c1nc(CN2CCC(C(=O)NCC3CCCO3)CC2)c(C)o1 (stereo not drawn) | -119%* | -10 | -3% | -2% | 6% | 2%
O=C(CSc1nnc(COc2ccc(Cl)cc2)o1)Nc1ccccc1 | . | -14 | -3% | 2% | -1% | 4%
N#Cc1ccc(N2CCCC2C(=O)O)c([N+](=O)[O-])c1 (stereo not drawn) | -118%* | -2 | -4% | 1% | 0% | 0%
CNC(=O)c1ccccc1NC(=O)c1ccc(C)c(S(=O)(=O)N2CCCCC2)c1 | -112%* | -3 | -3% | -1% | 2% | 1%
Fc1ccc(CN2CCCCCC2)c(F)c1 | i | -20 | -5% | -1% | 6% | -1%
CC1=C(C(=O)OCC2CCCO2)C(c2ccccc2Cl)NC(=O)N1 (stereo not drawn) | -99%* | -7 | -1% | 1% | -5% | 2%
CC(Cc1cccs1)NC(=O)Nc1ccc(Cl)c(Cl)c1 (stereo not drawn) | -103%* | -2 | -3% | 1% | . | 0%
Cc1cc(S(=O)(=O)NC[C@H]2O[C@@H](n3ccc(N)nc3=O)[C@H](O)[C@@H]2O)c(C)s1 | i | -31* | -6% | -1% | -3% | -1%
O=C(NCCn1c(-c2ccc(F)cc2)nc2ccccc21)Nc1cc(F)ccc1F | . | -1 | . | . | . | .
O=C(Nc1ccccc1)N1CCN(CCc2ccncc2)CC1 | . | -6 | . | . | . | .
CN(CC(=O)Nc1c(F)cccc1F)Cc1ccccc1 | . | -4 | . | . | . | .
Cc1ccc(C(=O)O)cc1NC(=O)c1cccc(C(=O)Nc2cc(C(=O)O)ccc2C)c1 | . | 9 | . | . | . | .
CC(NC(=O)/C(C#N)=C/c1ccc(OCC(=O)O)cc1)c1ccccc1 (stereo not drawn) | i | -17 | -5% | 1% | 5% | 1%
Cc1nc(SCC(=O)NC(C)c2ccccc2)c2oc3ccccc3c2n1 (stereo not drawn) | i | -4 | -2% | 2% | -1% | -7%
COc1cc2nc(-c3ccc(C)c(C)c3)oc(=O)c2cc1OC | . | 5 | . | . | . | .
Cc1nc(CN2CCN(CCOc3ccc(Cl)cc3)CC2)no1 | . | -32* | . | . | . | .
CC(=O)C1=C(C)NC(SCC(=O)c2ccc(Cl)cc2)=C(C#N)C1c1ccco1 (stereo not drawn) | i | 9 | 2% | 1%[38.3 µM] | 25µM* | ?
CCOC(=O)C(C(=O)OCC)N(C#N)c1nc(OC)nc(N(C)C)n1 | -113%* | -6 | -3% | 0% | -6% | 3%
CCc1ccc2nc(Nc3nc(-c4cccc(OC)c4)cc(=O)[nH]3)nc(C)c2c1 | . | 11 | . | . | . | .
CCCn1c(=O)c2ccc(C(=O)NC(C)CC)cc2n2c(SCc3ccc(F)cc3)nnc12 (stereo not drawn) | . | 0 | . | . | . | .
Cn1c2ccccc2c2ccc3c(c21)C(=O)C=CC3=O | i | 19 | -2% | -3% | 11µM* | -6%
O=C(Nc1cccc(Cl)c1)c1cc(N=Nc2ccc([N+](=O)[O-])cc2Cl)ccc1O | i | -46* | -2% | ? | -8% | 3%
COC(=O)COc1cc(OCC(=O)OC)c2c(C)c(Cl)c(=O)oc2c1 | i | -8 | 13% | 2% | -11% | 1%
Cc1occc1C(=O)N/N=C/C1=C(N2CCOCC2)C(=C\c2ccc(Cl)cc2Cl)/CC1 | i | -12 | 0% | 32µM* | 2% | 2%
